Assay outcomes deposited in PubChem by National Center for Advancing Translational Sciences (NCATS).
G9a inh: G9a (human) methyltransferase inhibition; Potency, µM (titrated, usually from 102 µM), for inactives: at the highest dose activity, negative = inhibition, hits mostly inhibitors; G9a H3K9 monomethylation, AlphaScreen, 2 h; 8.8% of 350,000 active; AID 504332; also: % is scaled to controls: 0 for no effect and ±100 for the full control effect; nearly all actives have a fitted effect of over 75% in size
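Step 1: enzyme (final 20 nM) with compound, 15 min RT. Step 2: substrate peptide 500 nM and SAM 20 uM, 2 h RT. Step 3: anti-H3K9me1 antibody and AlphaScreen beads, 10 min, then plate read.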
HP1b chromo inh: inhibitors of HP1-beta chromodomain binding to methylated histone tails. AlphaScreen HP1-beta / biotin-H3K9me3 peptide binding. Potency, µM (top dose mostly 114 µM), for inactives: top-dose activity change, negative = inhibition, usual class: inhibitors. 0.56% of 390,000 active. AID 540317; also: nearly all actives have a fitted effect of over 70% in size
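HP1-beta protein (50 nM final) preincubated 30 min at room temperature with biotinylated H3(1-18)K9me3 peptide (50 nM) in PBS pH 7.4, 0.01% Tween-20, then compound added for 30 min. AlphaScreen streptavidin donor/nickel chelate acceptor beads (10 ug/mL final), 30 min dark, luminescence read.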
BAZ2B block: inhibitors of human BAZ2B bromodomain. AlphaScreen BAZ2B-H3K14Ac peptide displacement. Potency, µM (highest dose often 114 µM), for the others: top-dose activity change, negative = inhibition, hits mostly inhibitors. 4.4% of 360,000 active. AID 504333; also: % is scaled to controls: 0 for no effect and ±100 for the full control effect; nearly all actives have a fitted effect of over 60% in size
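BAZ2B 50 nM plus b-H3(5-23)K14Ac 50 nM, PBS pH 7.4/0.01% Tween-20, 30 min RT; compound added (max 110 uM), 30 min RT; streptavidin donor/Ni-chelate acceptor beads 10 ug/mL final, 20 min dark; AlphaScreen read.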
L3MBTL1 inh: blocks human L3MBTL1 | AlphaScreen L3MBTL1–H3K9me1 peptide binding | 0.66% of 230,000 active | Potency, µM (series often up to 57.1 µM), inactives show at the top dose activity, negative = inhibition, hits mostly inhibitors; also: % is scaled to controls: 0 for no effect and ±100 for the full control effect; nearly all actives have a fitted effect of over 60% in size
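AlphaScreen proximity signal between nickel-chelate acceptor and streptavidin donor beads (final 10 ug/mL) reports binding of 50 nM L3MBTL1 to 75 nM biotin-H3 K9me1 peptide; complex incubated with compounds 30 min at room temperature; cefsulodin titration as control.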
JMJD2A Tudor: blocks the human JMJD2A Tudor domain; AlphaScreen JMJD2A-Tudor / H3K4me3 peptide binding; 4.4% of 390,000 active; Potency, µM (top dose mostly 114 µM), inactives show at the highest dose activity change, negative = inhibition, actives largely listed as inhibitors; O75164; AID 504339; also: % is scaled to controls: 0 for no effect and ±100 for the full control effect; nearly all actives have a fitted effect of over 50% in size
Active calls of the source: *; [ ] = another dose, or the depositor's remark. Compounds with a hit are over-represented: about 11% of the library has one in this group of screens. Calls follow the shape of the dose curve; as a rule, active = well fitted inhibition curve with a large enough effect; inconclusive = small, poorly fitted or top-dose-only effect; inactive = no such curve, though single readings can be large or run the other way. Potency is read from the fitted curve at half-maximal effect.

What do the screens show for `COc1ccc(OC)c(C(O)c2coc3ccc(O)c(CN4CCOCC4)c23)c1` (centres undefined)?
G9a inh: 8%[59 µM]; HP1b chromo inh: 5%; BAZ2B block: -23%; L3MBTL1 inh: -3%; JMJD2A Tudor: 89µM*

Results for CC(C)Oc1ccc(CCNC(=O)CC2C(=O)NCCN2C)cc1 (centres undefined) ?
G9a inh: inconclusive; HP1b chromo inh: 14%; BAZ2B block: -8%; L3MBTL1 inh: 5%; JMJD2A Tudor: -10%

What do the screens show for `CCOC(=O)N1CCN(Cc2ccccn2)CC1`?
G9a inh: 7.1µM*; HP1b chromo inh: 18%; BAZ2B block: inconclusive; JMJD2A Tudor: 0.79µM*

How did CCOC(=O)CN1C(=O)S/C(=C/c2ccc3c(c2)n(C)c(=O)n3C)C1=O do in these assays?
G9a inh: 5%[59 µM]; HP1b chromo inh: 7%; BAZ2B block: -3%; L3MBTL1 inh: 2%; JMJD2A Tudor: -31%

Results for N#CCCN1CCN(S(=O)(=O)c2ccc(S(=O)(=O)NC3CCCC3)cc2)CC1 ?
G9a inh: 35µM*; HP1b chromo inh: 36%; BAZ2B block: 7%; L3MBTL1 inh: -14%; JMJD2A Tudor: -6%

Results for Cc1c(C(=O)Nc2ccc3c(c2)OCO3)oc2ccccc12 ?
G9a inh: -9%; HP1b chromo inh: 29%; BAZ2B block: -3%; JMJD2A Tudor: -13%

What do the screens show for `COc1ccc(OC)c(CCNC(=O)c2ccc3c(=O)[nH]c4c(C(=O)NC(C)C)sc(=S)n4c3c2)c1`?
HP1b chromo inh: inconclusive; BAZ2B block: 40µM*; JMJD2A Tudor: 56µM*

What do the screens show for `Cc1nn2c(C)c(C(=O)NCC(C)c3ccccc3)cnc2c1-c1ccccc1` (centres undefined)?
G9a inh: 27%[59 µM]; HP1b chromo inh: 23%; BAZ2B block: 4%; JMJD2A Tudor: -8%

What do the screens show for `CCNc1ncc2nc(C)c(=O)n(CCOC)c2n1`?
G9a inh: -1%[0.501 µM]

How did COc1ccc(NC(=O)Nc2ccc3c(c2)CC(=O)N([C@H](C)CO)C[C@H](C)[C@H](CN(C)Cc2ccc(C(=O)O)cc2)O3)cc1 do in these assays?
HP1b chromo inh: 48%; L3MBTL1 inh: 0%; JMJD2A Tudor: -6%

How did CC(=O)c1ccc(OC(=O)c2nc(-c3ccccc3)oc2C)cc1 do in these assays?
G9a inh: 56µM*; HP1b chromo inh: 26%; BAZ2B block: inconclusive; JMJD2A Tudor: -29%

Results for O=C(C1CCC(CNS(=O)(=O)c2cccc3nsnc23)CC1)N1CC=C(c2ccccc2)CC1 (centres undefined) ?
G9a inh: 89µM*; HP1b chromo inh: 16%; BAZ2B block: 17%; JMJD2A Tudor: -28%

What do the screens show for `N#Cc1ccc(OCC(=O)NN2Cc3ccccc3C2=N)cc1`?
G9a inh: -40%; HP1b chromo inh: 15%; BAZ2B block: 2%; L3MBTL1 inh: 14%; JMJD2A Tudor: inconclusive

Results for O=C(Nc1ccc2c(c1)COC2=O)c1ccc(Cl)c(Cl)c1 ?
G9a inh: -11%; HP1b chromo inh: 33%; BAZ2B block: -5%; JMJD2A Tudor: -19%

Results for Cc1ccc(NC(=O)c2ccco2)c(NC(=O)c2ccccc2C)c1 ?
G9a inh: 16%; HP1b chromo inh: 32%; BAZ2B block: -2%; JMJD2A Tudor: 50µM*

Results for CCc1cc2c(=O)c(-c3nc4ccccc4n3C)coc2c(CN2CCCCC2C)c1O (centres undefined) ?
G9a inh: 46%; HP1b chromo inh: 21%; BAZ2B block: 45µM*; JMJD2A Tudor: -32%

How did COc1ccc(CN2C(=O)Cc3c2nc(N)c2c(N)nc(N4CCOCC4)c(C#N)c32)cc1 do in these assays?
G9a inh: -30%[12.7 µM]; HP1b chromo inh: 14%; BAZ2B block: -27%; JMJD2A Tudor: -6%

Results for O=C(CCCOc1ccc(Cl)cc1Cl)N1CCc2ccccc2C1 ?
G9a inh: 30%[59 µM]; HP1b chromo inh: 119%; BAZ2B block: 68%; L3MBTL1 inh: -4%; JMJD2A Tudor: 84%

Results for COc1ccc(-c2noc(N3CCC(C(=O)N(C)c4cc(Cl)ccc4OC)CC3)n2)cc1 ?
G9a inh: 2%[59 µM]; HP1b chromo inh: 26%; BAZ2B block: -2%; JMJD2A Tudor: -21%

Results for O=C(CSc1ncc2c(n1)-c1ccccc1N(Cc1ccc(F)cc1)S2(=O)=O)NCc1ccccc1 ?
G9a inh: 5%[59 µM]; HP1b chromo inh: 6%; BAZ2B block: inconclusive; JMJD2A Tudor: -11%

What do the screens show for `COc1ccc(C[C@@](C)(N)C(=O)O)cc1OC`?
G9a inh: 39%[21.5 µM]

How did Cc1cccc(-n2c(Cn3nc(C)c([N+](=O)[O-])c3C)n[nH]c2=S)c1 do in these assays?
G9a inh: inconclusive; HP1b chromo inh: -7%; BAZ2B block: 12%[57.1 µM]; L3MBTL1 inh: 3%; JMJD2A Tudor: 22µM*

Results for CN(C)c1ccc(CNC(=O)c2cccn2-c2nnc(N3CCCCC3)s2)cc1 ?
G9a inh: -43%[59 µM]; HP1b chromo inh: -3%; BAZ2B block: 40µM*; JMJD2A Tudor: inconclusive

Results for CCCC(=O)NC(c1ccc(Cl)cc1)c1ccc2cccnc2c1O (centres undefined) ?
G9a inh: 32%; HP1b chromo inh: 52%; BAZ2B block: -7%; L3MBTL1 inh: -4%; JMJD2A Tudor: -13%

Results for Cn1cnc([N+](=O)[O-])c1Sc1ncccc1N ?
G9a inh: 3.5µM*; HP1b chromo inh: 65%; BAZ2B block: 9%; JMJD2A Tudor: 4%

What do the screens show for `Cc1ccccc1Oc1nc2c(c(=O)n(C)c(=O)n2C)n1Cc1ccc(Br)cc1`?
G9a inh: -51%[59 µM]; HP1b chromo inh: 32%; BAZ2B block: -11%; JMJD2A Tudor: -8%

How did CCOc1ccc(S(=O)(=O)N(C(=O)c2ccco2)c2cc3sc(=O)oc3c3ccccc23)cc1 do in these assays?
G9a inh: 1.4µM*; HP1b chromo inh: inconclusive; BAZ2B block: inconclusive; L3MBTL1 inh: -5%; JMJD2A Tudor: inconclusive

What do the screens show for `Cc1nc(C/C(=N\Nc2ccccc2)c2ccc(O)cc2O)cs1`?
G9a inh: 4.5µM*; HP1b chromo inh: inconclusive; BAZ2B block: 50µM*; L3MBTL1 inh: inconclusive; JMJD2A Tudor: 50µM*

How did CCN1CCN(C(c2ccc(F)cc2)c2sc3nc(-c4ccco4)nn3c2O)CC1 (centres undefined) do in these assays?
G9a inh: 5%[59 µM]; HP1b chromo inh: 77%; BAZ2B block: 14%; JMJD2A Tudor: -6%

What do the screens show for `COc1ccc(NC(=O)C2CCC(CNS(=O)(=O)c3ccc4c(c3)C(C)(C)C(=O)N4C)CC2)cc1` (centres undefined)?
G9a inh: 1%[59 µM]; HP1b chromo inh: 28%; BAZ2B block: -4%; JMJD2A Tudor: -1%

How did CC(C)c1ccc(C2CC(=O)N3CN(Cc4ccco4)CSC3=C2C#N)cc1 (centres undefined) do in these assays?
G9a inh: 2.8µM*; HP1b chromo inh: inconclusive; BAZ2B block: 50µM*; L3MBTL1 inh: -10%; JMJD2A Tudor: 40µM*

Results for Cc1ccc(CNc2ccc3c(c2)ncn3C(C)(C)C)cc1 ?
G9a inh: 7.1µM*; HP1b chromo inh: -11%; BAZ2B block: 35µM*; JMJD2A Tudor: -21%[11.4 µM]
